Screening data (PubChem BioAssay)
Hits are enriched below; roughly 11% of the tested compounds scored in any of these assays.
Tau fibril ThT – blocks human tau fibril formation measured by thioflavin T. recombinant tau K18 P301L, heparin-induced fibrillization, ThT fluorescence. Potency, µM (top dose mostly 57.4 µM), for the others: at the highest dose activity, negative = inhibition, most hits filed as inhibitors. 270,000 tested, 2.1% active. AID 1460; also: potency is read from the fitted curve at half-maximal effect; nearly all actives have a fitted effect of over 55% in size
Target sequence (P10636 561-689 P618L limits assumed): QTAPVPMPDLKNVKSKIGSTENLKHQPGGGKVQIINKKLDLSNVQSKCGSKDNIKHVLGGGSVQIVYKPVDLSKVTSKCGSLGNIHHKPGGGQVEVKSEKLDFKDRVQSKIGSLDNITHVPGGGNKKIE
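K18 P301L tau (15 uM + 0.24 uM Alexa 594-tagged), heparin 20 uM, NaOAc pH 7, 6 h 37 C; ThT 30 uM, 1 h RT, ex 450/em 510 nm.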
Tau fluor cs – counter-screen for tau fibril formation inhibitors; Potency, µM (top dose mostly 57.7 µM), for inactives: at the highest dose activity change, negative = decrease; 280,000 tested, 0.93% active; tau K18 P301L Alexa594 fluorescence, heparin fibrillization; AID 1463; also: potency is read from the fitted curve at half-maximal effect; nearly all actives have a fitted effect of over 55% in size
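Human tau K18 P301L (15 uM unlabeled, 0.24 uM Alexa 594-labeled) in 100 mM sodium acetate pH 7 with 20 uM heparin, 6 hr at 37 C. ThT 30 uM added, 1 hr ambient; Alexa 594 FP and total fluorescence read at 555/632 nm.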
G9a block – blocks human histone lysine methyltransferase G9a; Q96KQ7; G9a H3K9 monomethylation, AlphaScreen, 2 h; Potency, µM (top dose mostly 102 µM), inactives show at the top dose activity, negative = inhibition, most hits filed as inhibitors; 350,000 tested, 8.8% active; also: potency is read from the fitted curve at half-maximal effect; nearly all actives have a fitted effect of over 75% in size
Target sequence (Q96KQ7 913-1193 limits assumed): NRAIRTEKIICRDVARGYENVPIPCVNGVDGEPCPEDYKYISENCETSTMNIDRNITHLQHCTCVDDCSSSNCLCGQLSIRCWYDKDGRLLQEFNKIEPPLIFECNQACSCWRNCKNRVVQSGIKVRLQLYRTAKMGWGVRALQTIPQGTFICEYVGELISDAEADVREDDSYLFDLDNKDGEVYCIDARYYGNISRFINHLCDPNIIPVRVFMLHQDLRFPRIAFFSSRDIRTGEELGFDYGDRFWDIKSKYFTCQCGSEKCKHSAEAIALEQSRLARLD
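G9a (20 nM) was preincubated 15 min with compound, then reacted 2 h at room temperature with 500 nM biotin-H3K9 peptide and 20 µM SAM. Monomethyl-H3K9 detected by AlphaScreen using anti-H3K9me1 antibody.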
Sfp PPTase inh – inhibitors of Bacillus subtilis Sfp phosphopantetheinyl transferase; Q9F4F7; Biochemical Sfp PPTase activity, qHTS; Potency, µM, inactives show largest response in the series, negative = inhibition, usual class: inhibitors; 310,000 tested, 3.5% active;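 also: the enzyme is Sfp with the accession as filed and its product quenches rhodamine fluorescence; potency is read from the fitted curve at half-maximal effect; 0% = enzyme reaction without inhibitor and -100% = no enzyme wells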
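After 15 min at room temperature with compound, 15 nM Sfp received 5 uM rhodamine-CoA plus 12.5 uM BHQ-2-ybbR (50 mM Hepes pH 7.6, 10 mM MgCl2). Rate came from the fluorescence difference over 30 min, ex 525/em 598 nm.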
Tau FP inhib – inhibitors of human tau fibril formation. K18 P301L tau heparin fibrillization, Alexa594 FP, 6 h. 280,000 tested, 0.39% active. Potency, µM (doses to about 57.7 µM), inactives show at the highest dose activity, negative = inhibition, actives largely listed as inhibitors; also: potency is read from the fitted curve at half-maximal effect; nearly all actives have a fitted effect of over 55% in size
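Steps: dispense K18 P301L tau (15 uM plus 0.24 uM Alexa 594 tracer, final) in pH 7 sodium acetate; add compound; add heparin (20 uM final); incubate 6 hr, 37 C; add ThT (30 uM final); after 1 hr ambient, read FP.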
FBPA coupling cs – coupling enzyme interference in Giardia aldolase counter-screen; coupling enzyme system counterscreen, AmpLite Red fluorescence; activity change, negative = inhibition, % at 58.2 µM, hits read low; 290,000 tested, 0.67% active; in the data active = activity change below about -30%
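Counterscreen lacking aldolase: glyceraldehyde-3-phosphate coupling-enzyme reagent preincubated 10 min at RT with compound (at 57.5 uM final), then substrate/coupling system with AmpLite Red added; fluorescence read at 525/598 nm after 20 min RT.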
Numbers without * were called inactive; ? = inconclusive; / = no result given; [ ] = another dose, or the depositor's remark. Unless noted, calls follow the shape of the dose curve; as a rule, active = well fitted curve in the direction sought with a large enough effect; inconclusive = small, poorly fitted or top-dose-only effect, or another doubt; inactive = no such curve, though single readings can be large; an effect the other way counts as inactive or inconclusive. Unless noted, % is scaled to controls: 0 for no effect and ±100 for the full control effect.

SMILES	Tau fibril ThT	Tau fluor cs	G9a block	Sfp PPTase inh	Tau FP inhib	FBPA coupling cs
CCN(CC)S(=O)(=O)c1ccc(O)c(NC(=O)CN2CCc3ccccc3C2)c1	2%	-15%	15%	33%	-13%	4
CCOC(=O)c1c(CSc2ccccc2)n(C)c2cc(Br)c(OCC(O)CNC(CO)(CO)CO)cc12 (centres undefined)	-18%	-14%	40µM*	?	-6%	4
Cc1ccc2nc(-c3ccncc3)c(NC3CCCCC3)n2c1	-13%	-27%	16%	2%	2%	1
Brc1ccc(CSc2nccn2-c2ccccc2)cc1	-16%	-6%	45µM*	-5%	-12%	-1
S=c1[nH]nc(COc2ccccc2)n1/N=C/c1ccccc1Cl	/	/	2.2µM*	?	/	3
Cc1ccc(NC(=O)Cn2cc(S(=O)(=O)N3CCCC3)c(S(=O)(=O)N3CCCC3)c2)c(C)c1	9%	-5%	-7%[59 µM]	/	-6%	/
CCn1c(SCC(=O)NCc2ccc3c(c2)OCO3)nnc1-c1ccncc1	6%	15%	-50%	7%	2%	-2
C/C(=N\NC(N)=S)C12CC3CC(CC(C3)C1)C2	-8%	-5%	-13%[12.7 µM]	8%	-2%	1
CC(C)OC(=O)c1sc2nc(-c3ccccc3)ccc2c1N	-10%	?	/	-18%	1%	-2
CC1(C)CC(=O)C(/C=N/c2ncccc2C(=O)O)=C(O)C1	-8%	-9%	50µM*	-8%	-4%	-4
CCn1c(SCC(=O)c2ccc3c(c2)Cc2ccccc2-3)nnc1-c1ccc(N)cc1	?	-9%	24%[0.501 µM]	79µM*	3%	/
Cc1ccc(C(=O)/C=C/c2cn(CC(O)CN3CCOCC3)c3ccccc23)cc1 (centres undefined)	?	-23%	-14%[59 µM]	-5%	6%	-2
CCOc1cc(C2C(C(=O)c3ccco3)=C(O)C(=O)N2CC2CCCO2)ccc1O (centres undefined)	/	/	45µM*	4%	/	-1
CCOc1ccc(N=Nc2cc(C(C)C)ccc2O)cc1	?	-14%	20µM*	6%	10%	-1
CCc1cccc(NC(=O)c2coc(=O)c3ccccc23)c1	-13%	-25%	8%[59 µM]	/	-6%	/
COc1cccc(O)c1CN1CCC(C(=O)Nc2ccc(Oc3cccnc3)cc2)CC1	/	/	32%	8%	/	/
CCNc1ccc(S(=O)(=O)N(C)C)cc1NCC(=O)Nc1ccc(Br)cc1F	?	9%	14µM*	0%	-7%	-2
CCc1ccc[n+](-c2[nH]c(=O)sc2/C=N/N=C(\[O-])c2cccnc2)c1	/	/	?	-16%	/	/
C=CCOc1ccc(C(=O)Nc2ccccc2C(=O)NCc2cccnc2)cc1	/	/	71µM*	-7%	/	-3
Cc1cc(F)ccc1NC(=O)C(C(C)C)N1Cc2ccccc2C1=O (centres undefined)	0%	4%	-27%[59 µM]	/	9%	/
CCOc1ccc(N2C(=O)CC(NCCNc3ccc([N+](=O)[O-])cn3)C2=O)cc1 (centres undefined)	-16%	-10%	3.2µM*	7%	4%	11
O=C(CC(c1cccs1)N1Cc2ccccc2C1=O)Nc1ccc(Cl)cc1 (centres undefined)	?	-14%	-8%[59 µM]	/	?	/
O=C(/C=C/NNC(=O)c1ccc(Cl)cc1)c1ccccc1	22µM*	-13%	?	8%	-1%	1
CN1CCN(C(=S)c2cn(Cc3cccc(F)c3)c3ccccc23)CC1	-2%	-6%	56µM*	14%	9%	0
COc1ccc(N2C(=O)Cc3cc(OC)c(OC)cc3C2c2ccc(F)cc2)cc1 (centres undefined)	-10%	-12%	-23%[59 µM]	/	-7%	/
SMILES	Tau fibril ThT	Tau fluor cs	G9a block	Sfp PPTase inh	Tau FP inhib	FBPA coupling cs
CC(=O)Nc1ccc(NC(=O)C(C)OC(=O)CC2CCCC2)cc1 (centres undefined)	/	/	10%[12.7 µM]	/	/	/
COc1ccc(-c2c(C3C4C=CCC(C)C4C(=O)N3Cc3ccccc3)ccc3ccccc23)cc1 (centres undefined)	/	/	/	-2%	/	1
O=C(O)CSc1nnc(CSc2nc3ccccc3s2)n1-c1ccccc1	3%	12%	35µM*	24%	7%	-1
COc1ccc(NC(=O)Nc2cccs2)cn1	/	/	35µM*	56µM*	/	-3
O=C1c2ccccc2C(=O)c2c1cccc2N(CCO)CCO	/	/	45µM*	21%	/	-20
COc1ccc(/C=C\c2cc(OC)c(OC)cc2CC[N+](C)(C)C)cc1OC	?	-21%	13µM*	1%	-19%	0
CCOc1ccc(N2C(=O)S/C(=C\c3ccc(O)c(OC)c3)C2=O)cc1	?	?	2%	-9%	-4%	2
CC1CN(S(=O)(=O)c2cccc(C(=O)Nc3ccccc3N3CCCC3)c2)CC(C)O1 (centres undefined)	/	/	50µM*	/	/	/
COc1ccc(C2C(C(=O)c3ccc(C)o3)=C(O)C(=O)N2Cc2cccnc2)cc1OC (centres undefined)	/	/	50µM*	4%	/	8
NC(=O)C1CCCN(CCc2ccccc2)C1 (centres undefined)	-2%	-1%	1%[59 µM]	14%	-1%	-2
CCCCOC(=O)c1cccc(NC(=O)c2cc3ccccc3o2)c1	-8%	?	37%[59 µM]	/	?	/
Cc1cc(C)nc(N/N=C/c2cc3c(cc2[N+](=O)[O-])OCO3)n1	-4%	4%	44%	-11%	3%	5
COC(=O)c1c(-c2cccs2)csc1NC(=O)COc1ccc(C(C)(C)C)cc1	?	-22%	4µM*	/	-20%	/
CCCOC(=O)c1c(NC(=O)C2C3C=CC(C3)C2C(=O)O)sc2c1CCC(C)C2 (centres undefined)	?	-23%	8.9µM*	40µM*	?	18
CC(C)C[C@@H](CO)N1CCN(Cc2cccnc2)CCC1=O	/	/	-5%	17%	/	-1
COC(=O)c1c(-c2cccs2)csc1NC(=O)c1ccc(C(C)(C)C)cc1	25µM*	-11%	1.8µM*	/	22µM*	/
COc1ccc(C2=CC(c3c(C)nn(-c4ccccc4)c3Cl)n3nnnc3N2)cc1OC (centres undefined)	-17%	-15%	45µM*	-2%	8%	0
Cn1ncc2c(Nc3cccc(C#N)c3)ncnc21	1%	-10%	-9%[59 µM]	/	-3%	/
Cc1cc(C(C)(C)C)cc(S(=O)(=O)Nc2ccc(O)c(C(=O)O)c2)c1C	-10%	-12%	?	89µM*	3%	13
Clc1ccc(C(Cn2ccnc2)OCc2c(Cl)cccc2Cl)c(Cl)c1 (centres undefined)	/	/	7.9µM*	/	/	/
CCOC(=O)CSc1nc2cc(OCC)ccc2cc1C#N	16µM*	-23%	-18%[12.7 µM]	7%	0%	-3
Cc1nc(Nc2ccc(F)cc2)nc(Nc2ccc(F)cc2)c1[N+](=O)[O-]	-5%	-19%	/	-14%	-6%	0
Cc1c(C(=O)N2CCC3(CC2)CC(=O)c2ccccc2O3)cccc1[N+](=O)[O-]	/	/	10%[0.501 µM]	/	/	/
O=C(C1CCCN(CCCc2ccccc2)C1)N1CCCCC1 (centres undefined)	0%	5%	6.3µM*	-21%	2%	3
O=C1CC(NS(=O)(=O)c2cccnc2)CN1c1ccccc1 (centres undefined)	/	/	1%	/	/	/
